ERAP1 inh – inhibitors of human ERAP1 aminopeptidase | Q9NZ08 | recombinant ERAP1, Leu-AMC fluorescence, 60 min | inhibition, % at 10.7 µM | 340,000 tested, 0.15% active | AID 652197;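 active means mean replicate inhibition of at least 30%, or all replicates individually reaching that 30% level; inactive means mean below 30% and not every replicate reaching it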
Target sequence (Q9NZ08 whole entry, looked up): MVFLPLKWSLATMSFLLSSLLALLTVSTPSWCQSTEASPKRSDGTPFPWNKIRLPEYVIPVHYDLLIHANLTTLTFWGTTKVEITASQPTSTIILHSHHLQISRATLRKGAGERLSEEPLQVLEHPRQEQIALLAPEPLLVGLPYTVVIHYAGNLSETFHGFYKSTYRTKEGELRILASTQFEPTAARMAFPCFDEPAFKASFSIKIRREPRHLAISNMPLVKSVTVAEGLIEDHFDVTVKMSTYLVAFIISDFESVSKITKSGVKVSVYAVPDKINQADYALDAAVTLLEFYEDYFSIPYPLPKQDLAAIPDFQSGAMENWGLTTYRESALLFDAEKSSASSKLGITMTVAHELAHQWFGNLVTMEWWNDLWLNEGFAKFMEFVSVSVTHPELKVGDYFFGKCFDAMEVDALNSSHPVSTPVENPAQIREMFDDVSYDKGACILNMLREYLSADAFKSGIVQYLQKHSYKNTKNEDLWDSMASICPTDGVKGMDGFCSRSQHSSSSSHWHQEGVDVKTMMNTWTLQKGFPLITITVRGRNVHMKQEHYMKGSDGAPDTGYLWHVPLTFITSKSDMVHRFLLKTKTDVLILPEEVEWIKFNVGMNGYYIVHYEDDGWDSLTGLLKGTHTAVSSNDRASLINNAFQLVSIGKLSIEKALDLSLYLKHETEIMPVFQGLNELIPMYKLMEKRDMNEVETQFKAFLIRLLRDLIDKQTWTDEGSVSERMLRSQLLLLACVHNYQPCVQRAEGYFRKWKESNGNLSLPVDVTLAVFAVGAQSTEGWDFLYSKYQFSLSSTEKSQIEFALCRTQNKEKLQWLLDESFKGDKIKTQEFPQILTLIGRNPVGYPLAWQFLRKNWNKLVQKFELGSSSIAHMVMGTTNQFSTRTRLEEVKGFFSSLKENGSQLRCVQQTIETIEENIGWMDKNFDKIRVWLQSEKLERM
GSIS activator – GLuc luminescence reporter in INS-1E cells, primary screen for activators of glucose-dependent secretion of insulin; INS-1E GLuc reporter insulin secretion, 2-3 h; activation, % at 16.6 µM; 370,000 tested, 0.61% active;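 active means lowest replicate activation of at least 40%, so every replicate reaches that level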
CaV13 ICDI inh – Primary screen for inhibitors of IQ motif and Ca2+-dependent inactivation inhibitor domain binding in CACNA1D, Förster resonance energy transfer in living cells, … | HEK cells, CFP/YFP FRET ICDI-IQ, plate reader, 10 min; percent FRET-ratio fall versus neutral wells | inhibition, % at 12.3 µM | 340,000 tested, 0.098% active | AID 743397;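 active means mean replicate inhibition of at least 30% and at least 1% of replicates passing that level; inconclusive means only one of the two criteria is met; inactive means neither criterion is met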
DENV2 CPE rescue – DENV2-induced cell death inhibition | DENV2-infected cells, cytopathic effect rescue, plate reader | CPE inhibition, % at 9.99 µM | 350,000 tested, 1.7% active; in the data active means CPE inhibition above about 20%, passing the limit was not always enough; inconclusive means no clear call, values can overlap the other calls; tested in BHK-21 cells
PGC1a acetyl inh – lowers PGC1a acetylation signal in U2OS cells; AlphaScreen anti-acetyl-lysine; with virally co-expressed GCN5 acetyltransferase; inhibition, % at 15.6 µM; 350,000 tested, 0.17% active;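 active means every replicate shows inhibition of at least 40%; inconclusive means mean inhibition at least 40% but some replicate below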
rRNA inh HTS – inhibitors of bacterial rRNA selective over humanized ribosomes. E. coli WT GFP vs humanized-ribosome RFP mutants, fluorescence, 24 h; hits give low values; DMSO median 0, no signal -100. AID 720706. 350,000 tested, 1.6% active. GFP signal change (wild-type ribosome), % (test concentration not listed);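 active means significant combined selectivity score with lowered wild-type GFP, culture density cut under 30%, mutant RFP and density less affected; inactive means any of these conditions unmet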
Hits are given with their value; 0 = inactive; ? = inconclusive; - = no result given; ! = a repeat was not active. Shown are actives, neighbours in structure and some others; about 3.2% of the full set was active somewhere.

SMILES | ERAP1 inh | GSIS activator | CaV13 ICDI inh | DENV2 CPE rescue | PGC1a acetyl inh | rRNA inh HTS
O=C(C[C@H]1CC[C@@H]2[C@H](COC[C@H](O)CN2S(=O)(=O)c2cccc(Cl)c2)O1)N1CCOCC1 | 0 | 0 | - | 20.8 | 0 | 0
CN1C(=O)c2cc(NC(=O)Cc3ccccc3)ccc2OC[C@@H]2O[C@H](CC(=O)NCc3ccc(Cl)cc3)CC[C@H]21 | - | 0 | - | 0 | 0 | 0
CC(C(=O)N1CCC(C(N)=O)CC1)N(c1ccc(Oc2ccccc2)cc1)S(C)(=O)=O (stereo not given) | - | 50 | 0 | - | 0 | -
Cc1ccc(NS(=O)(=O)c2ccc3c(c2)NC(=O)CCS3)cc1F | 0 | 0 | 0 | 0 | 0 | 0
CNC[C@@H](CC1CCCCC1)NC[C@H](CC(C)C)NCCc1cccc(C(F)(F)F)c1 | 0 | 480.2 | 0 | ? | 87.5 | 0
C[C@H](NC(=O)C[C@H]1CC[C@H](NC(=O)CN2CCOCC2)[C@@H](CO)O1)c1ccccc1 | 0 | 0 | - | ? | 0 | 0
CCCCCCCN1C=CC(=O)CC1 | 0 | 0 | 0 | 0 | 0 | 0
CC(C)(CC(=O)O)CC(=O)NCc1c(Cl)cccc1Sc1ccc(Cl)cc1 | 0 | 0 | 0 | 0 | 0 | -40.3
O=C(O)c1ccccc1C(=O)NCc1c(Cl)cccc1Sc1ccc(Cl)cc1 | 0 | 0 | 0 | 26.2 | 0 | -29.1
O=C(C[C@H]1CC[C@H]2[C@@H](COC[C@@H](O)CN2C(=O)Nc2ccc(F)cc2)O1)NCCc1ccccc1 | 0 | 0 | - | 0 | 0 | 0
CO[C@@H]1CN(C)C(=O)c2cc(NC(=O)Nc3cccc(F)c3)ccc2OC[C@@H](C)N(C)C[C@H]1C | 0 | 0 | - | 0 | 0 | 0
COc1cccc(NC(=O)CSc2ccc(-c3ccco3)nn2)c1 | 0 | 0 | 0 | 0 | - | 0
O=C(NCC1CC1)C1(S(=O)(=O)c2ccccc2)CC=CC1 | 0 | 0 | 0 | 21 | 0 | 0
O=C(Cc1cccc2ccccc12)OCn1nnc2ccccc2c1=O | 0 | 0 | 0 | 0 | 0 | -17.9
CCN(CC(=O)NCc1ccc(Cl)cc1)C(=O)CSc1cc(C)ccc1C | 0 | 0 | 0 | 0 | 0 | 0
COc1cc(/C=N/N=C(N)N)ccc1OCc1ccc(Cl)cc1 | 0 | 0 | 0 | 0 | - | 0
CCC(=O)Nc1ccc(C(=O)N/N=C/c2cccnc2)cc1 | - | 43.6 | 0 | - | 0 | -
O=C(CCc1ccccc1)NNC(=O)c1cc(Cl)ccc1O | 0 | 0 | 0 | 0 | 0 | 0
COc1ccc(NC(=O)C2C3C=CC4(O3)C2C(=O)N(CCN2CCCCC2C)C4C(=O)NC2CCCC(C)C2C)cc1 (stereo not given) | 0 | 92 | 0 | 0 | 0 | 0
COc1ccc(-c2sc3cc(OC)c(OC)cc3c2C#CCO)cc1 | 0 | 0 | 0 | 0 | - | 0
Cc1ccc(S(=O)(=O)N(C)C)cc1NC(=O)COC(=O)C1CCCC1 | 0 | 0 | 0 | 34.4 | 0 | 0
CN1C(=O)c2cc(NC(=O)c3ccno3)ccc2OC[C@H]2O[C@@H](CC(=O)NCC3CC3)CC[C@@H]21 | 0 | 0 | - | 0 | 0 | 0
CCOc1ccc(N(CC(=O)NC2CCCCC2)C(=O)CNC(=O)c2cccs2)cc1 | 0 | 0 | 0 | 33 | 0 | 0
C[C@@H]1CN([C@@H](C)CO)C(=O)c2cc(NC(=O)Cn3cnnn3)ccc2O[C@H]1CN(C)C(=O)Nc1ccccc1 | 0 | 0 | - | 0 | 0 | 0
O=C(Nc1ccccc1)N1CC(=O)N2[C@H](C1)[C@@H](c1ccc(C#CC3CCCCC3)cc1)[C@@H]2CO | 0 | 0 | - | 0 | 0 | 0
SMILES | ERAP1 inh | GSIS activator | CaV13 ICDI inh | DENV2 CPE rescue | PGC1a acetyl inh | rRNA inh HTS
C[C@H]1CN([C@@H](C)CO)C(=O)Cc2cc(NC(=O)CCCCCC(=O)Nc3ccccc3N)ccc2O[C@H]1CN(C)C(=O)Nc1cccc2ccccc12 | - | 0 | - | 28 | 0 | 0
COc1ccc2c3c([nH]c2c1)[C@@H](CO)N(C(=O)c1cccc(F)c1)CC31CCN(C(=O)c2cccc(F)c2)CC1 | 0 | 0 | - | 22 | - | 0
O=C(O)c1ccc(S(=O)(=O)Nc2cccc(CP(=O)(c3ccccc3)c3ccccc3)c2)cc1 | 0 | 0 | 0 | 0 | 0 | 0
Cc1ccc2c(Cl)c(C)c(N3CCCCC3)nc2n1 | - | 52.8 | 0 | - | - | -
CC(C)(C)C(=O)c1sc(Nc2ccccc2)nc1N | 0 | 0 | 0 | - | 0 | -39.1
CN(C)C(=O)c1cccc(-c2ccccc2[C@@H]2[C@@H](C#N)N(C(=O)C3CC3)[C@@H]2CO)c1 | 0 | 0 | - | 45.6 | 0 | 0
O/N=C(/CCc1ccccc1)c1ccc2c(c1)OCCO2 | 0 | 0 | 0 | 0 | 0 | -25
CCCCn1c(N2CCCC2)nc2c1c(=O)[nH]c(=O)n2C | 0 | 84 | 0 | 0 | 0 | 0
CCCC(=O)Nc1ccc2c(c1)C(=O)N(C)C[C@H](OC)[C@H](C)CN(C(=O)c1ccncc1)[C@H](C)CO2 | 0 | 0 | - | 0 | 0 | 0
O=C1c2ccccc2C(=O)N1CCCc1c[nH]c2ccccc12 | - | 0 | 0 | - | 0 | -
Brc1ccc2[nH]c3c(c2c1)CCC3 | 0 | - | 0 | 0 | 0 | -16
CN1CCN(C(=O)C[C@H]2CC[C@H]3[C@@H](COC[C@@H](O)CN3Cc3cccc(Cl)c3)O2)CC1 | 0 | 0 | - | 0 | 0 | 0
Cc1noc(C)c1S(=O)(=O)N(C)C[C@@H]1OCCCC[C@H](C)Oc2ccc(NS(=O)(=O)c3ccccc3)cc2C(=O)N([C@@H](C)CO)C[C@H]1C | 0 | 0 | - | ? | 0 | 0
CC(=O)Nc1cccc(C(=O)OC(C)C(=O)NC(=O)NC2CCCCC2)c1 (stereo not given) | 0 | 0 | 0 | 23 | 0 | 0
O=C(c1cccc([N+](=O)[O-])c1)c1cc2ccccc2o1 | 0 | 0 | 0 | 46 | - | 0
COc1ccc(NS(=O)(=O)c2ccc3c(c2)[C@H]2C=CC[C@H]2[C@@H](c2ccc(C(=O)O)cc2)N3)cc1 | 31.9 | 0 | 0 | 0 | - | 0
O=C(CSc1ccccc1C(=O)O)NCc1ccc(Cl)cc1 | 0 | 0 | 0 | - | - | 0
C[C@H]1CN([C@@H](C)CO)C(=O)c2cc(NS(=O)(=O)c3ccc(F)cc3)ccc2O[C@H]1CN(C)C(=O)Nc1cccc2ccccc12 | 0 | 0 | - | 0 | 0 | 0
Cn1cccc1-c1cc(C(=O)N/N=C/c2ccc([N+](=O)[O-])cc2)[nH]n1 | 0 | 0 | 0 | 0 | - | 0
Cc1ccc(Nc2nc(N)c([N+](=O)[O-])c(NCc3ccco3)n2)cc1 | - | 0 | 0 | - | - | -
CCc1ccccc1N(CC)C(=O)C1CCN(c2ncnc3c2nc2n3CCCCC2)CC1 | 0 | 0 | 0 | 0 | - | 0
C[C@H]1CN([C@@H](C)CO)S(=O)(=O)c2ccc(-c3ccccc3F)cc2O[C@H]1CN(C)Cc1ccncc1 | 0 | 0 | - | 21.1 | 0 | 0
Cc1ccc2nc(N/N=C/c3ccccc3C#N)nc(-c3ccccc3)c2c1 | 0 | 48.3 | 0 | - | 0 | 0
NS(=O)(=O)c1cccc(NC(=O)CSc2nnc(-c3ccccc3F)n2C2CC2)c1 | - | 0 | 0 | 0 | 0 | -29
CCOc1ccc(Cl)cc1/C=N/NC(=O)c1ccccc1 | 0 | 0 | 0 | 0 | - | 0
